# PubChem BioAssay (NCATS)
# Where “and” joins values, the source holds several entries; their conditions need not be identical. Identical values can stand only once. Records with an inconclusive call do not appear. Calls of active or inactive are those of the source. Unless noted, the call rests on the fitted dose curve; in most records, active means well fitted curve in the direction sought with a large enough effect; inconclusive means small, poorly fitted or top-dose-only effect, or another doubt; inactive means no such curve, though single readings can be large; an effect the other way counts as inactive or inconclusive.
# Assay: qHTS of Nrf2 Activators: LOPAC Validation (AID 624149); further: 0% is about no effect
# Conditions: Nrf2/ARE reporter cell assay; series mostly up to 46.1 µM; activation: at the top concentration
# In short: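 Luminescence read-out of ARE-luciferase activation: AREc32_Fluc cells treated with compounds for 24 hr at 37 deg C, then lysed with Steady-Glo for 30 min at room temperature before reading.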
row,SMILES,activation
1,OCc1ccc(-c2nn(Cc3ccccc3)c3ccccc23)o1,6.9% (inactive)
2,CC1=C(C(=O)O)N2C(=O)[C@@H](NC(=O)C(N)c3ccccc3)[C@H]2SC1 (stereo not given in full),-1.93% (inactive)
3,CC(=O)[C@H]1CC[C@H]2[C@@H]3CCC4=CC(=O)CC[C@]4(C)[C@H]3CC[C@]12C,-2.24% (inactive)
4,COc1cc2ncnc(Nc3cccc(Cl)c3)c2cc1OC,-1.23% (inactive)
5,NC(=O)c1cccc(N)c1,-0.709% (inactive)
6,COc1cc2nc(N3CCCN(C)CC3)nc(NC3CCN(Cc4ccccc4)CC3)c2cc1OC,8.33% (inactive)
7,CCN(CC)CCn1c(=O)c(Cc2ccc(OC)cc2)nc2ccccc21,-1.34% (inactive)
8,CCCCS(=N)(=O)CCC(N)C(=O)O (stereo not given),-0.053% (inactive)
9,N[C@@H](Cc1ccc(O)c(O)c1)C(=O)O,-2.28% (inactive)
10,Nc1nc(N)c2nc(CNc3ccc(C(=O)NC(CCC(=O)O)C(=O)O)cc3)cnc2n1 (stereo not given),-2.24% (inactive)
11,NC(=O)c1ccc2[nH]ccc2c1,-0.453% (inactive)
12,CC(C)NCC(O)c1ccc(NS(C)(=O)=O)cc1 (stereo not given),-2.53% (inactive)
13,CC1CC2C3CCC4=CC(=O)C=C[C@]4(C)[C@@]3(F)[C@@H](O)C[C@]2(C)[C@@]1(O)C(=O)CO (stereo not given in full),-1.74% (inactive)
14,Cc1ccc(S(=O)(=O)N[C@@H](Cc2ccccc2)C(=O)CCl)cc1,-1.81% (inactive)
15,CCN(CC)CC#CCOC(=O)C(O)(c1ccccc1)C1CCCCC1 (stereo not given),-0.523% (inactive)
16,O=C(O)C1CCCN(CCC=C(c2ccccc2)c2ccccc2)C1 (stereo not given),-0.919% (inactive)
17,CCN1CCCC1CNC(=O)c1cc(S(N)(=O)=O)ccc1OC (stereo not given),-0.283% (inactive)

# Assay: Cytotoxicity counterscreen for NFkB agonists and antagonists (AID 624476); further: potency means the concentration at half of the fitted maximal effect; on activity change, negative = cytotoxicity: on the % scale 0 is the no-effect control and ±100 the full control effect
# Conditions: NFkB reporter cell line viability counterscreen; series mostly up to 46.1 µM; activity change, negative = cytotoxicity: at the top concentration
SMILES,Potency,"activity change, negative = cytotoxicity"
COc1cc2c(Nc3ccc(Br)cc3F)ncnc2cc1OCC1CCN(C)CC1,26.4 µM (active),–
CCN(CC)CCn1c(=O)c(Cc2ccc(OC)cc2)nc2ccccc21,–,1.98% (inactive)
CC(C)C[C@H](NC(=O)[C@H](CCc1ccccc1)NC(=O)CN1CCOCC1)C(=O)N[C@@H](Cc1ccccc1)C(=O)N[C@@H](CC(C)C)C(=O)[C@@]1(C)CO1,0.148 µM (active),–
CNC(=O)c1cc(Oc2ccc(NC(=O)Nc3ccc(Cl)c(C(F)(F)F)c3)cc2)ccn1,18.7 µM (active),–

# Assay: qHTS Assay for Identification of Small Molecule Agonists for NFkB Signaling Pathway. (AID 624478);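 further: compounds tested together with TNF alpha at its EC50 of 10 pM; 0% is about no effect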
# Conditions: NFkB pathway reporter cell assay, agonist mode, cells co-stimulated with 10 pM TNF alpha; series mostly up to 46.1 µM; activation: at the top concentration
# In short: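 ME-180 cervical carcinoma, stable NFkB-RE beta-lactamase reporter; 1000 cells/well, overnight attachment; cpd + TNF alpha 10 pM final, 5 h 37 C; LiveBLAzer 2 h RT; FRET 460/530 nm, ex 405 nm.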
row,SMILES,activation
1,COc1cc2c(Nc3ccc(Br)cc3F)ncnc2cc1OCC1CCN(C)CC1,0.477% (inactive)
2,COc1cc2nc(N3CCCN(C)CC3)nc(NC3CCN(Cc4ccccc4)CC3)c2cc1OC,9.85% (inactive)
3,CCN(CC)CCn1c(=O)c(Cc2ccc(OC)cc2)nc2ccccc21,3.17% (inactive)
4,CC(C)C[C@H](NC(=O)[C@H](CCc1ccccc1)NC(=O)CN1CCOCC1)C(=O)N[C@@H](Cc1ccccc1)C(=O)N[C@@H](CC(C)C)C(=O)[C@@]1(C)CO1,-2.8% (inactive)
5,Cc1c(-c2ccc(O)cc2)n(Cc2ccc(OCCN3CCCCCC3)cc2)c2ccc(O)cc12,5.92% (inactive)
6,CNC(=O)c1cc(Oc2ccc(NC(=O)Nc3ccc(Cl)c(C(F)(F)F)c3)cc2)ccn1,3.51% (inactive)

# Assay: qHTS Assay for Identification of Small Molecule Antagonists for NFkB Signaling Pathway. (AID 624479; calls by dose curve; further: potency means the concentration at half of the fitted maximal effect; on activity change, negative = inhibition: on the % scale 0 is the no-effect control and ±100 the full control effect)
# Conditions: NFkB pathway reporter cell assay, antagonist mode; series mostly up to 38.3 µM; activity change, negative = inhibition: at the top concentration
SMILES,Potency,"activity change, negative = inhibition"
COc1cc2nc(N3CCCN(C)CC3)nc(NC3CCN(Cc4ccccc4)CC3)c2cc1OC,23.7 µM (active),–
CCN(CC)CCn1c(=O)c(Cc2ccc(OC)cc2)nc2ccccc21,–,-17.9% (inactive)
CC(C)C[C@H](NC(=O)[C@H](CCc1ccccc1)NC(=O)CN1CCOCC1)C(=O)N[C@@H](Cc1ccccc1)C(=O)N[C@@H](CC(C)C)C(=O)[C@@]1(C)CO1,0.0033 µM (active),–
Cc1c(-c2ccc(O)cc2)n(Cc2ccc(OCCN3CCCCCC3)cc2)c2ccc(O)cc12,–,19.3% (inactive)
CNC(=O)c1cc(Oc2ccc(NC(=O)Nc3ccc(Cl)c(C(F)(F)F)c3)cc2)ccn1,9.43 µM (active),–

# Assay: Cell Proliferation Assay against the TMD8 Cell Line (AID 651645);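 further: cells exposed to compound for 48 h before reading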
# Conditions: TMD8 DLBCL cell line proliferation/viability; at 46.1 µM (top of the series)
# In short: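 Cell viability of the ABC DLBCL line TMD8 is measured by CellTiter-Glo luminescence following a 48-hour incubation with compound. Percent activity uses DMSO as 100% and 9.2 uM bortezomib (final) as 0%.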
row,SMILES,viability (% of control) [%]
1,COc1cc2c(Nc3ccc(Br)cc3F)ncnc2cc1OCC1CCN(C)CC1,8.14
2,COc1cc2nc(N3CCCN(C)CC3)nc(NC3CCN(Cc4ccccc4)CC3)c2cc1OC,3.15
3,CCN(CC)CCn1c(=O)c(Cc2ccc(OC)cc2)nc2ccccc21,89.1
4,CC(C)C[C@H](NC(=O)[C@H](CCc1ccccc1)NC(=O)CN1CCOCC1)C(=O)N[C@@H](Cc1ccccc1)C(=O)N[C@@H](CC(C)C)C(=O)[C@@]1(C)CO1,3.43
5,CNC(=O)c1cc(Oc2ccc(NC(=O)Nc3ccc(Cl)c(C(F)(F)F)c3)cc2)ccn1,-0.0117

# Assay: Cell Proliferation Assay against the HBL1 Cell Line (AID 651646);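 further: cells exposed to compound for 48 h before reading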
# Conditions: HBL1 DLBCL cells; at 46.1 µM (top of the series)
# Text: One class of targeted therapeutics showing early clinical success in killing of ABC DLBCL lines are small molecule inhibitors of the Bruton tyrosine kinase (BTK) 11.
# Prior to any combination assays, using an NCATS developed oncology compound library called the Mechanism of Interrogation Plate (MIPE), two well studied ABC DLBCL lines (TMD8 and HBL1) were screened using a cell viability assay (CellTiterGlo) and a 12-point titration series for each single agent. These initial experiments offered insight into the concentration range that offered the best coverage of activity and non-activity to assure relevant data is generated. In addition to the viability signature associated with this library, we examined the apoptotic response of each agent versus the TMD8 line as judged by caspase 3/7 activation. Activity was assayed at both 8 and 16 hour time-points to gain an appreciation of which agents induced an apoptotic response in a reasonable timeframe from a therapeutic exposure perspective. MIPE was also assayed for single agent viability in a human mesenchymal stem cell (hMSC) line as a surrogate of each library member's potential therapeutic index.
# A total of 500 log growing HBL1 cells are seeded per well in 5 uL of a RPMI with glutamine (or Glutamax), without phenol red plus 5% FBS and 1X Pen/Strep into 1536 -solid white high base tissue culture treated Greiner One Bio Plates (789173-F) using a multidrop combi dispenser and a small sterile cassette. Compounds and controls totaling 23nL per well (negative control DMSO and positive control 9.2 uM Bortezomib-final) are immediately added to the plates using a 1536 head pin tool from Kalypsys. The plates are then covered with stainless steel gasket lids from Kalypsys and incubated for 48 hours at 37C under 95% relative humidity with 5% CO2. After 48 hours, the plates are removed and allowed to reach room temperature before 3 uL of Cell Titer Glo reagent (Promega) is added using an Aurora Flying Reagent Dispenser Bioraptor. The plates are then spun at 1000 rpms to remove bubbles and incubated for 15 minutes at room temperature before read on a ViewLux using a luminescent filter with a 10 second exposure. The relative luciferase units are used to calculated percent activity using DMSO as 100% and Bortezomib as 0%.
row,SMILES,"viability, percent of control [%]"
1,COc1cc2c(Nc3ccc(Br)cc3F)ncnc2cc1OCC1CCN(C)CC1,4.03
2,COc1cc2nc(N3CCCN(C)CC3)nc(NC3CCN(Cc4ccccc4)CC3)c2cc1OC,3.52
3,CCN(CC)CCn1c(=O)c(Cc2ccc(OC)cc2)nc2ccccc21,99.1
4,CC(C)C[C@H](NC(=O)[C@H](CCc1ccccc1)NC(=O)CN1CCOCC1)C(=O)N[C@@H](Cc1ccccc1)C(=O)N[C@@H](CC(C)C)C(=O)[C@@]1(C)CO1,3.69
5,CNC(=O)c1cc(Oc2ccc(NC(=O)Nc3ccc(Cl)c(C(F)(F)F)c3)cc2)ccn1,1.39

# Assay: qHTS assay for environmental chemicals that activate the Aryl hydrocarbon Receptor (AhR) signaling pathway (AID 651777); further: % of control where 0% means no effect; nearly all actives have a fitted effect of over 15% in size
# Conditions: 1A2-DRE human hepatoma cells, luciferase, 24 h; stronger effect = higher value
# In short: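 Luminescence (One-Glo, 30 min, room temperature) reports AhR-driven luciferase in stably transfected human hepatoma cells bearing DRE and CYP1A2 promoter. Cells (1,200/well) were treated with compound for 24 hr at 37 C in qHTS format.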
row,SMILES,activation
1,CC(=O)[C@H]1CC[C@H]2[C@@H]3CCC4=CC(=O)CC[C@]4(C)[C@H]3CC[C@]12C,0.0693% (inactive) and 1.75% (inactive) and -2.26% (inactive)
2,N[C@@H](Cc1ccc(O)c(O)c1)C(=O)O,2.04% (inactive)
3,Nc1nc(N)c2nc(CNc3ccc(C(=O)NC(CCC(=O)O)C(=O)O)cc3)cnc2n1 (stereo not given),-4.32% (inactive)
